Consider 40 compounds from PubChem BioAssay.

SMILES strings stand for the structures. Active and inactive are the calls of the source. How the calls were made is not given here. Where a SMILES comes first, the peptide text is derived from it. [ ]: non-standard residue; d: D form. The star is where a group is joined. ξ: configuration not given here. Piv = CC(C)(C)C(=O)*; ξNva = CCCC(N)C(=O)O

In general, inhibition refers to how much of the control response was suppressed.

The target in this experiment is Pantothenate synthetase (Mycobacterium tuberculosis (strain ATCC 25618 / H37Rv)) (UniProt P9WIL5). The experiment is described as follows: Recombinant Mtb pantothenate synthetase (PanC) inhibitors, coupled enzyme, confirmatory (AID 375).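 Further: 0% = full reaction with vehicle and 100% = no enzyme background.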 As to conditions: coupled enzyme assay; at 10 µM, hits give high values.
Chain of Pantothenate synthetase (Mycobacterium tuberculosis (strain ATCC 25618 / H37Rv)) (P9WIL5 whole entry, looked up): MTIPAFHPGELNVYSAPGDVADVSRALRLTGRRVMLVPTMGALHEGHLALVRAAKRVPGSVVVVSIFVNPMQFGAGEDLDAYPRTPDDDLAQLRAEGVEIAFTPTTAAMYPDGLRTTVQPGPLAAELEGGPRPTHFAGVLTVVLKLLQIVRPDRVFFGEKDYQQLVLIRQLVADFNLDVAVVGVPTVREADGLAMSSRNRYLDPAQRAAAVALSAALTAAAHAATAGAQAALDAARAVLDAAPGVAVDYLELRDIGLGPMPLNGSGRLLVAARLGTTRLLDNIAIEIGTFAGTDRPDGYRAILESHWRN
Take `Cc1cc2c(c(=O)n1CCN(C)C)C(c1ccncc1)C(C#N)=C(N)O2` (stereo not given): the inhibition is 0% (inactive).
For the compound `Cc1onc(-c2ccccc2Cl)c1C(=O)Nc1cccnc1`, the inhibition was 5% (inactive).
As for `CS(=O)(=O)c1ccc2nc(NC(=O)CCC(=O)c3cccs3)sc2c1`, the inhibition is 1% (inactive).
Consider `Cn1c(CSc2nc3ccccc3s2)nnc1SCC(=O)NCCN1CCOCC1`, for which the inhibition is 0% (inactive).
Then `O=C(Cc1cccs1)Nc1ccccc1C(=O)O`, with 4% (inactive).
Then `COC(=O)c1c(O)ccc(Oc2ccccc2)c1C(=O)OC`, with 0% (inactive); and `COc1ccc(CCNc2oc(COc3ccccc3Cl)nc2C#N)cc1OC`, with 3% (inactive).
Turning to `COc1ccccc1NC(=O)CSc1nnc(-c2ccncc2)o1`, the inhibition is 0% (inactive).
On to `N#Cc1c(NCc2ccccc2)ccnc1NCc1cccnc1`, for which the inhibition was 0% (inactive).
On to `CCOc1ccccc1NC(=O)C1CCCN(C(=O)NCc2ccccc2)C1` (stereo not given), for which the inhibition was 8% (inactive).
Then `COc1ccc(S(=O)(=O)N2CCC(C(=O)Nc3c(F)cccc3F)CC2)cc1`, with 2% (inactive).
In the case of `CN(c1ccccc1)C(c1ccc(F)cc1)c1nnnn1CC1CCCO1` (stereo not given), the inhibition is 0% (inactive).
With `Cc1cc(C)c(OCC(=O)Nc2ccc3c(c2)OCO3)cc1C`, the inhibition is 2% (inactive).
Regarding `O=C(c1ccc2c(c1)OCO2)N1CCCN(C(=O)c2ccc3c(c2)OCO3)CC1`, the inhibition is 0% (inactive).
`O=C(O)C1CC=CCC1C(=O)NCc1ccccc1` (stereo not given): the inhibition was 1% (inactive).
Take `COc1cc(NC(=O)Nc2cccc(C(C)=O)c2)cc(OC)c1OC`: the inhibition is 0% (inactive).
`CCCC(NC(=O)CNC(=O)C(C)(C)C)C(=O)O` (stereo not drawn) (Piv-Gly-[ξNva]-OH): the inhibition is 0% (inactive).
`O=C(c1cc(-c2cccc(O)c2)on1)N1CCN(C(c2ccccc2)c2ccccc2)CC1`: the inhibition was 8% (inactive).
On to `O=C(NCc1ccc2c(c1)OCO2)C1CCCN(S(=O)(=O)c2cccnc2)C1` (stereo not given), for which the inhibition was 0% (inactive).
As for `CN(C=O)CP(=O)(O)CCN1CCCC1=O`, the inhibition was 0% (inactive).
Take `CC(=O)c1cc(Cl)ccc1OC(=O)c1ccco1`: the inhibition was 0% (inactive).
Consider `CSC(=O)CC(=O)NC(=O)c1ccccc1`, for which the inhibition is 1% (inactive).
As for `O=C(CN1CCN(Cc2ccc3c(c2)OCO3)CC1)Nc1ccc2c(c1)OCCO2`, the inhibition is 0% (inactive).
For the compound `CCOC(=O)CC(=O)c1cc(OC)c(OC)c(OC)c1`, the inhibition was 0% (inactive).
As for `O=C(O)c1cc(=O)cc(C(=O)O)[nH]1`, the inhibition is 0% (inactive).
In the case of `CCN(CC)CCNC(=O)c1ccc(CS(=O)(=O)c2ccc(Br)cc2)o1`, the inhibition is 0% (inactive).
With `Cc1cccc(NC(=O)c2cc3ccccc3o2)c1`, the inhibition is 5% (inactive).
Turning to `COc1ccc(C(=O)OC(COc2ccccc2)Cn2ccnc2)cc1` (stereo not given), the inhibition was 0% (inactive).
For the compound `COc1ccc(CCNC(=O)CSc2nnc(CNc3ccc(Cl)cc3)o2)cc1OC`, the inhibition is 0% (inactive).
Take `CCOC(=O)C1=C(C)N=c2s/c(=C\c3cccn3C)c(=O)n2C1c1cccc(OC)c1OC` (stereo not given): the inhibition was 0% (inactive).
Turning to `O=C(NCc1ccccc1)C1CCN(S(=O)(=O)N2CCCCCC2)CC1`, the inhibition was 2% (inactive).
Then `CCN(CC)C(=O)C1CCCc2c1[nH]c1ccc(Cl)cc21` (stereo not given), with 0% (inactive); and `OC(COc1ccc2ccccc2c1)CN1CCOCC1` (stereo not given), with 0% (inactive).
For the compound `CS(=O)(=O)N(CC(=O)NCc1ccncc1)Cc1ccc(Cl)cc1`, the inhibition was 0% (inactive).
Then `CCC(Sc1ncccc1C(=O)O)C(=O)N1CCCC1` (stereo not given), with 0% (inactive).
In the case of `O=C(c1ccc(=O)[nH]c1)N(Cc1ccco1)C1(C(=O)NC2CCCC2)CCCCC1`, the inhibition is 0% (inactive).
`Cn1c(=O)c2c(nc(NCCCO)n2C/C=C/c2ccccc2)n(C)c1=O`: the inhibition is 4% (inactive).
For `CCOC(=O)c1sc(N2C(=O)C(O)=C(C(=O)c3ccco3)C2c2ccccc2)nc1C` (stereo not given), the inhibition is 0% (inactive).
For the compound `Cc1cc2c(c(=O)n1CCc1ccccc1)C(C(C)C)C(C#N)=C(N)O2` (stereo not given), the inhibition is 5% (inactive).
Then `Cc1[nH]c2c(C)cccc2c(=O)c1Br`, with 0% (inactive).
